Compound activity deposited in PubChem by National Center for Advancing Translational Sciences (NCATS).
Cruzain inh Det – qHTS Assay for Promiscuous and Specific Inhibitors of Cruzain (with detergent). Potency, µM, for the others: max response, negative = inhibition, usual class: inhibitors. AID 1478, 2009. hit rate 0.43% among 200,000. purified cruzain, Z-FR-AMC fluorescence, 0.01% Triton;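 note: plate controls were neutral wells for no effect and buffer without enzyme for full effect; nearly all actives have a fitted effect of over 40% in size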
Target sequence (P25779 123-467 limits assumed): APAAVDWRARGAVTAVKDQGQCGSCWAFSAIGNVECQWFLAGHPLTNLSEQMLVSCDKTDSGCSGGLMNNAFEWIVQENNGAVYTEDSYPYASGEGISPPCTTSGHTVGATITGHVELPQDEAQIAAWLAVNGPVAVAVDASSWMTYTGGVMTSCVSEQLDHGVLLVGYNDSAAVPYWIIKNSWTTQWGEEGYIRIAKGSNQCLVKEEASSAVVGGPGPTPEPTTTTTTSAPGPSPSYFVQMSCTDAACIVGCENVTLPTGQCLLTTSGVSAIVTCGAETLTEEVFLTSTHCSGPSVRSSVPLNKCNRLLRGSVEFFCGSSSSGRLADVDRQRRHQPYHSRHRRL
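Detergent-containing run (0.01% Triton X-100) in acetate buffer pH 5.5 with 5 mM DTT: enzyme at 1.5 nM final, 15 min compound preincubation at room temperature, then 2 uM Z-FR-AMC substrate. Activity taken as 60 s fluorescence increase at 360/450 nm.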
Cruzain noTriton – qHTS Assay for Promiscuous and Specific Inhibitors of Cruzain (without detergent). Cruzipain (Trypanosoma cruzi), P25779. purified cruzain, Z-FR-AMC fluorescence, no detergent. Potency, µM, for the others: max response, negative = inhibition, most hits filed as inhibitors. hit rate 2.3% among 200,000. AID 1476, 2009;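 note: plate controls were enzyme without inhibitor for no effect and buffer without enzyme for full effect; nearly all actives have a fitted effect of over 40% in size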
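Detergent-free condition (0.00005% Triton X-100) in acetate buffer pH 5.5 with DTT. 1.5 nM enzyme and compound were pre-mixed 15 min, then 2 uM Z-FR-AMC substrate added; reaction progress from fluorescence change between first and third reads (60 s).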
The depositor's hits bear a star; ? = inconclusive. Hits are enriched below; roughly 2.4% of the tested compounds scored in any of these assays. Calls come from the whole dose curve; as a rule, active = well fitted curve in the direction sought with a large enough effect; inconclusive = small, poorly fitted or top-dose-only effect, or another doubt; inactive = no such curve, though single readings can be large; an effect the other way counts as inactive or inconclusive. Potency is the fitted concentration of half-maximal effect.

SMILES	Cruzain inh Det	Cruzain noTriton
Cc1ccc(-n2c(C)cc(-c3csc(N)n3)c2C)cc1	-0.7%	25.1µM*
CCc1nnc(NC(=O)c2ccc(COc3ccccc3)o2)s1	6.0%	?
Cc1ccc(CNC(=O)C2CCN(S(=O)(=O)c3ccc(F)cc3)CC2)cc1	-1.3%	-10.2%
N=C1/C(=C\c2ccc(-c3cc(Cl)cc(Cl)c3)o2)C(=O)N=C2SC=C(c3ccccc3)N12	-3.7%	2.51µM*
CNc1nc(OCC(F)(F)F)nc(N2CCOCC2)n1	2.7%	-2.9%
Cc1cccc(CNc2ncncc2-c2cccc(NS(C)(=O)=O)c2)c1	3.1%	-4.6%
c1ccc(CNc2ncnc3ccc(-c4ccc5c(c4)OCO5)cc23)cc1	-6.3%	-16.4%
CCNc1ncc2nc(-c3cc(F)cc(F)c3)c(=O)n(CCC#N)c2n1	11.8%	28.0%
COC(=O)c1ccccc1NC(=O)Cn1c(=O)n(CCCC(=O)NCc2ccccc2OC)c(=O)c2ccccc21	-2.2%	-7.9%
CCN(CC)c1ccc(/C=C2\CCC(/C=N/NC(=O)c3ccc(=O)n(C)c3)=C2N2CCOCC2)cc1	-2.7%	?
O=C(Nc1ccc(N2CCCCC2)cc1)c1ccccc1	-1.5%	-5.8%
COc1ccc2nc(SCC(=O)Nc3ccc(S(=O)(=O)N4CCCC4)cc3)c(C#N)cc2c1	-1.9%	12.6µM*
CC(=NCc1cccnc1)c1c(O)n(Cc2ccccc2)c(=O)[nH]c1=O	-1.4%	-1.6%
COC(=O)c1ccc2c(=O)n(Cc3ccco3)c(SCC(=O)Nc3ccc(C)c(Cl)c3)nc2c1	6.5%	6.31µM*
CC(CNC(=O)CCCn1c(=O)c2cccn2c2ccc(F)cc21)c1ccccc1 (configuration not stated)	-3.3%	15.8µM*
Cc1cc(N2CCN(c3ccc(F)cc3)CC2)n2nc(-c3ccc(Cl)cc3)nc2n1	-0.2%	-2.1%
NS(=O)(=O)c1cc(Br)c(N=Nc2ccc(O)c3ncccc23)c(Br)c1	5.6%	-4.9%
O=S(=O)(c1ccc(-c2csc(Nc3ccc(F)cc3)n2)cc1)N1CCCC1	-3.3%	?
Cc1cc(C)cc(Nc2nc(-c3ccc(S(=O)(=O)N4CCCC4)cc3)cs2)c1	-1.7%	15.8µM*
CCc1ccc(NC(=O)CSc2ncc(S(=O)(=O)c3cc(C)ccc3C)c(=O)[nH]2)cc1	-14.1%	?
CCOC(=O)c1sc(NC(=O)c2cc(-c3ccc(C)cc3)nc3ccccc23)c(C#N)c1C	-1.1%	10µM*
Cn1c(C(=O)N2CCN(c3nc4ccccc4s3)CC2)cc2sccc21	-15.9%	-21.6%
CN(C)c1oc(-c2ccc(COc3ccccc3)o2)nc1C#N	-1.0%	?
Cc1ccc(Nc2nnc(SCC(=O)Nc3ncc(S(=O)(=O)c4ccc([N+](=O)[O-])cc4)s3)s2)cc1	-1.3%	7.94µM*
O=C(/C=C\c1ccc2c(c1)OCO2)Nc1nnc(SCC(=O)OCc2ccccc2)s1	-0.4%	5.01µM*
SMILES	Cruzain inh Det	Cruzain noTriton
O=C(CC(c1ccccc1)c1cc(Br)ccc1O)NCC1(c2ccccc2)CCCC1 (configuration not stated)	-1.2%	-20.1%
CCOC(=O)c1c(-c2ccccc2)oc2ccc(NS(=O)(=O)c3cc(C)c(C)cc3C)cc12	-2.8%	7.94µM*
COc1cccc(NC(=O)/C(C#N)=C/c2ccc(-c3ccc(C)cc3)o2)c1	-5.5%	?
CCNc1nc(NC(C)(C)C)nc(N2CCCC2)n1	0.1%	-13.8%
O=C(Nc1cccc(C(=O)N2CCN(c3cccc(Cl)c3)CC2)c1)c1nsc2ccccc12	-1.1%	?
CCOc1ccc2nc(N3C(=O)/C(=C/c4ccccc4)NC3=S)sc2c1	-1.7%	12.6µM*
Clc1ccc(CNc2cc(-c3ccccc3)nc3nncn23)cc1	5.7%	7.5%
COc1ccc(-c2nc3ccc(NS(=O)(=O)c4ccc(Cl)cc4)cc3o2)cc1	-5.8%	-22.7%
CCCNC(=O)C1CCC(Cn2c(=O)c3sccc3n(CC(=O)Nc3ccccc3C)c2=O)CC1 (configuration not stated)	-1.8%	12.9%
COc1ccc(/C=C(\C#N)C(N)=O)c(OC)c1	-6.1%	7.0%
CCc1ccccc1N(C)C(=O)Nc1cn(CC(C)C)c(=O)c2ccccc12	-2.4%	-3.4%
Cc1cc(C)nc(Nc2nc3ccccc3[nH]2)n1	-21.4%	-20.4%
CC(C)(C)NC(=O)[C@H]1CN(Cc2cccnc2)CCN1C[C@@H](O)C[C@@H](Cc1ccccc1)C(=O)N[C@H]1c2ccccc2C[C@H]1O	-4.0%	?
Cc1nnc(N/N=C\c2ccc(-c3ccccc3[N+](=O)[O-])o2)n1N	14.1µM*	12.6µM*
N#C/C(=C\c1cn(Cc2ccc(C#N)cc2)c2ccccc12)C(=O)NCc1cccs1	-2.9%	?
NCCC(=O)N[C@H](Cc1cnc[nH]1)C(=O)O	3.1%	-2.4%
COC(=O)c1ccccc1NC(=O)Cn1c(=O)n(CCCC(=O)NCc2ccccc2Cl)c(=O)c2ccccc21	-0.7%	-0.2%
CCc1ccc(-n2c(C)nnc2SCc2nc(-c3ccc(OC)cc3)no2)cc1	-7.4%	24.1%
O=C1C2CCCN2c2ccc(S(=O)(=O)N3CCOCC3)cc2N1Cc1ccccc1F (configuration not stated)	-2.7%	6.7%
COc1cc(-c2noc(-c3ccc(N4CCOCC4)c([N+](=O)[O-])c3)n2)cc(OC)c1OC	-10.5%	-16.8%
Nc1nnnn1/N=C/c1ccccc1OCc1ccc(Cl)cc1Cl	14.1µM*	15.8µM*
CCOCC(=O)O	6.1%	-4.0%
Cc1ccc(/C=C/c2onc(C)c2S(=O)(=O)N2CCC(C(=O)N3CCOc4ccccc43)CC2)cc1	-3.0%	-28.3%
COc1cc2c(cc1OC)C(c1ccc(Cl)cc1)N(c1cccc(C#N)c1)C(=O)C2 (configuration not stated)	-7.4%	?
Cc1cccc(C2=NN(c3ccccc3)[C@H](CO)[C@H]2C)c1	-1.6%	35.5µM*
SMILES	Cruzain inh Det	Cruzain noTriton
CCN(CC)c1ccc(/C=N/N=C(c2ccccc2)c2ccccc2)c(O)c1	-5.3%	25.1µM*
COc1ccc(NC(=O)/C(C#N)=C/c2ccc(OCc3ccccc3F)cc2)cc1	-0.9%	3.98µM*
CCC(Sc1nc2ccccc2c2nc(CCc3c(C)n[nH]c3C)nn12)C(=O)Nc1ccc(OC)cc1 (configuration not stated)	0.6%	?
CN(CCOc1ccc(-c2ccn(S(=O)(=O)c3c(Cl)cccc3Cl)n2)cc1)c1ccccn1	6.4%	?
O=C(Nc1nc(-c2ccc(S(=O)(=O)N3CCCCCC3)cc2)cs1)c1ccccc1	-3.3%	10µM*
CC(C)(C)OC(=O)N[C@@H](Cc1ccccc1)c1nnc(S(=O)(=O)Cc2ccccc2)o1	15.8µM*	31.6µM*
CCOc1ccc(CCNC(=O)CCCc2nnc3n(CC)c(=O)c4sccc4n23)cc1OCC	-0.6%	-3.5%
COc1cccc(-c2nc(SCC(=O)NC3CCCC3)c(-c3ccc(F)cc3)[nH]2)c1	-7.0%	1.5%
